{
  "source": "PubChem BioAssay (Tox21)",
  "note": "Records with an inconclusive call do not appear. Active and inactive are the calls of the source. The call rests on the fitted dose curve; in most records, active means well fitted cell-killing curve with a large enough effect in the repeat runs; inconclusive means weak or mixed curves; inactive means no such curve, though single readings can be large or run the other way. On the % scale 0 is the no-effect control and ±100 the full control effect.",
  "data": [
    {"experiment": "qHTS assay to identify small molecule antagonists of the peroxisome proliferator-activated receptor delta (PPARd) signaling pathway - cell viability counter screen (AID 743213); further: nearly all actives have a fitted effect of over 50% in size", "details": "PPARd-bla HEK293H viability, CellTiter-Glo luminescence, 17 h; series mostly up to 62 µM", "excerpt": "U.S. Tox21 Program National Center for Advancing Translational Sciences [NCATS] NIH Chemical Genomics Center [NCGC] U.S. Environmental Protection Agency [EPA] National Institutes of Environmental Health Sciences [NIEHS] National Toxicology Program [NTP] U.S. Food and Drug Administration [FDA] Tox21 Assay Overview: The peroxisome proliferator-activated receptors (PPARs) are lipid-activated transcription factors of the nuclear receptor superfamily with three distinct subtypes namely PPAR alpha, PPAR delta (PPARd) and PPAR gamma. All these subtypes heterodimerizes with Retinoid X receptor (RXR) and have different physiological functions. […] To identify the compounds that inhibit PPAR-delta signaling, GeneBLAzer PPAR delta UAS-bla HEK293H cell line (Invitrogen, Carlsbad, CA, USA) containing a beta-lactamase reporter gene under the control of an Upstream Activator Sequence (UAS) was used to screen the Tox21 compound library. The cytotoxicity of the Tox21 compound library against the PPARd-bla cell line was tested in parallel by measuring the cell viability using CellTiter-Glo assay (Promega, Madison, WI) in the same wells.\nTox21 Assay Protocol Summary: PPARd-bla cells were dispensed at 3000 cells/5uL/well in 1536-well black wall/clear bottom plates using a Multidrop Combi (Thermo Fisher Scientific, Waltham, MA) dispenser. After the assay plates were incubated at 37 C and 5% CO2 for 5 h, 23 nL of compounds dissolved in DMSO, positive controls or DMSO only was transferred to the assay plate by a Pintool station (Kalypsys, San Diego, CA), followed by addition of 1ul L165041 (300 nM, final concentration in the wells). The assay plates were incubated at 37 C for 17 h, and then 1 uL of LiveBLAzerTM B/G FRET substrate was added using a Bioraptr Flying Reagent Dispenser (FRD) workstation (Beckman Coulter, Indianapolis, IN, USA). The assay plates were incubated at room temperature for 2 h and fluorescence intensity was measured by an Envision plate reader (PerkinElmer, Shelton, CT). For cell viability readout that measures cytotoxicity, 3 ul/well of CellTiter-Glo reagent was added into the assay plates using a Bioraptr FRD. After 30 min incubation at room temperature, the luminescence intensity in the plates was measured using a ViewLux plate reader (PerkinElmer).", "values": [
      {"smiles": "CC(=O)Nc1ccc(C)cc1", "outcome": "inactive"},
      {"smiles": "CC(=O)/C=C/c1ccco1", "outcome": "inactive"},
      {"smiles": "CC(C)(c1ccc(Oc2ccc3c(c2)C(=O)OC3=O)cc1)c1ccc(Oc2ccc3c(c2)C(=O)OC3=O)cc1", "outcome": "inactive"},
      {"smiles": "NC(=O)NNC(N)=O", "outcome": "inactive"},
      {"smiles": "O=C(c1ccc2c(c1)C(=O)OC2=O)c1ccc2c(c1)C(=O)OC2=O", "outcome": "inactive"},
      {"smiles": "CN=C(NC#N)NCCSCc1csc(N=C(N)N)n1", "outcome": "inactive"},
      {"smiles": "O=C(/C=C/c1ccccc1)NCCO", "outcome": "inactive"},
      {"smiles": "SCCSCCS", "outcome": "inactive"},
      {"smiles": "Nc1ccc(/C=C/c2ccc(N)cc2S(=O)(=O)O)c(S(=O)(=O)O)c1", "viability change, negative = cytotoxic": "-6.12% [at 0.575 µM] (inactive)"},
      {"smiles": "CCCCC(CC)C(=O)OC(C)C", "note": "(stereo not given)", "outcome": "inactive"},
      {"smiles": "CCC1Nc2cc(Cl)c(S(N)(=O)=O)cc2S(=O)(=O)N1", "note": "(stereo not given)", "outcome": "inactive"},
      {"smiles": "C=C[C@@H](C)CCC=C(C)C", "outcome": "inactive"},
      {"smiles": "Cc1ncc([N+](=O)[O-])n1CC(O)CCl", "note": "(stereo not given)", "outcome": "inactive"},
      {"smiles": "C=C(C)C(=O)OC", "outcome": "inactive"},
      {"smiles": "COc1ccc(NS(=O)(=O)c2ccc(N)cc2)nn1", "outcome": "inactive"},
      {"smiles": "O=S1(=O)CCCC1", "outcome": "inactive"},
      {"smiles": "O=C(O)Cc1cccc(-c2cc(CCCCCCc3ccc(O[C@H]4O[C@H](CO)[C@@H](O)[C@H](O)[C@@H]4O)c(-c4cccc(CC(=O)O)c4)c3)ccc2O[C@H]2O[C@H](CO)[C@@H](O)[C@H](O)[C@@H]2O)c1", "viability change, negative = cytotoxic": "9.66% [at 0.575 µM] (inactive)"},
      {"smiles": "CCCCCC1CCCC(=O)O1", "note": "(stereo not given)", "outcome": "inactive"},
      {"smiles": "CCc1nccnc1C", "outcome": "inactive"},
      {"smiles": "C=CCOCC(O)CCl", "note": "(stereo not given)", "outcome": "inactive"},
      {"smiles": "CCC(O)C(C)(C)C", "note": "(stereo not given)", "outcome": "inactive"},
      {"smiles": "Cc1ccccc1C", "outcome": "inactive"},
      {"smiles": "CCCCOC(=O)C(C)OC(=O)CCC", "note": "(stereo not given)", "outcome": "inactive"},
      {"smiles": "CCN(CCO)c1cccc(C)c1", "outcome": "inactive"},
      {"smiles": "CCNC(=O)NCCCOc1cccc(CN2CCCCC2)c1", "outcome": "inactive"},
      {"smiles": "CC1=NN(c2ccc(S(=O)(=O)O)cc2)C(=O)C1N=Nc1ccccc1", "note": "(stereo not given)", "outcome": "inactive"},
      {"smiles": "NCCc1ccn[nH]1", "outcome": "inactive"},
      {"smiles": "CC(C)(C)NCCO", "outcome": "inactive"},
      {"smiles": "CC(=O)c1ccc(OCC(=O)N2CCCCC2)cc1", "outcome": "inactive"},
      {"smiles": "CCCCCCCCC(=O)OCC", "outcome": "inactive"},
      {"smiles": "O=S(=O)(O)CCO", "outcome": "inactive"},
      {"smiles": "Nc1nc(=O)n([C@@H]2O[C@H](CO)[C@@H](O)[C@@H]2F)cc1I", "outcome": "inactive"},
      {"smiles": "CCS(=O)(=O)CCn1c([N+](=O)[O-])cnc1C", "outcome": "inactive"},
      {"smiles": "CC(C)CCCCCCOC(=O)C1CCCCC1C(=O)OCCCCCCC(C)C", "note": "(stereo not given)", "outcome": "inactive"},
      {"smiles": "CCC(=O)OCCC(C)CCC=C(C)C", "note": "(stereo not given)", "outcome": "inactive"},
      {"smiles": "Cc1ccccc1N1CCN(CCc2nnc3n2CCCC3)CC1", "outcome": "inactive"},
      {"smiles": "CO[Si](CCCS)(OC)OC", "outcome": "inactive"},
      {"smiles": "CC(C)COC(=O)/C=C/c1ccccc1", "outcome": "inactive"},
      {"smiles": "Nc1cc(C(=O)O)ccc1Cl", "outcome": "inactive"},
      {"smiles": "CCCCOC(=O)C(=O)OCCCC", "outcome": "inactive"}
    ]}
  ]
}
